Test results published in PubChem BioAssay.
Results filed as inconclusive are left out. Calls of active or inactive are those of the source.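 How the source made its calls, unless noted: active means viability at or below 30% in both replicate assays; inconclusive means viability at or below 30% in just one of the two assays; inactive means the rest.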

Tests used:
[1] = reducers of endogenous Her2 protein level, primary screen, SKBR3 breast tumor cells, AlphaScreen, ATP viability (AID 461;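 active means Her2 level under about 52% in both replicate screens, with viability over 70% of control, limit read from the data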;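 on Her2 level: lower value means less Her2 protein in the cells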;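 on viability: percent of carrier control wells set as 100% viability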); conditions: 18-24 h, measured here: SKBR3 viability, ATP luminescence, at 10 µM
[2] = biological target: Receptor tyrosine-protein kinase erbB-2 (Homo sapiens) (UniProt P04626); test: as above; conditions: 18-24 h, at 10 µM, stronger effect = lower value
Sequence of Receptor tyrosine-protein kinase erbB-2 (Homo sapiens) (P04626 whole entry, looked up): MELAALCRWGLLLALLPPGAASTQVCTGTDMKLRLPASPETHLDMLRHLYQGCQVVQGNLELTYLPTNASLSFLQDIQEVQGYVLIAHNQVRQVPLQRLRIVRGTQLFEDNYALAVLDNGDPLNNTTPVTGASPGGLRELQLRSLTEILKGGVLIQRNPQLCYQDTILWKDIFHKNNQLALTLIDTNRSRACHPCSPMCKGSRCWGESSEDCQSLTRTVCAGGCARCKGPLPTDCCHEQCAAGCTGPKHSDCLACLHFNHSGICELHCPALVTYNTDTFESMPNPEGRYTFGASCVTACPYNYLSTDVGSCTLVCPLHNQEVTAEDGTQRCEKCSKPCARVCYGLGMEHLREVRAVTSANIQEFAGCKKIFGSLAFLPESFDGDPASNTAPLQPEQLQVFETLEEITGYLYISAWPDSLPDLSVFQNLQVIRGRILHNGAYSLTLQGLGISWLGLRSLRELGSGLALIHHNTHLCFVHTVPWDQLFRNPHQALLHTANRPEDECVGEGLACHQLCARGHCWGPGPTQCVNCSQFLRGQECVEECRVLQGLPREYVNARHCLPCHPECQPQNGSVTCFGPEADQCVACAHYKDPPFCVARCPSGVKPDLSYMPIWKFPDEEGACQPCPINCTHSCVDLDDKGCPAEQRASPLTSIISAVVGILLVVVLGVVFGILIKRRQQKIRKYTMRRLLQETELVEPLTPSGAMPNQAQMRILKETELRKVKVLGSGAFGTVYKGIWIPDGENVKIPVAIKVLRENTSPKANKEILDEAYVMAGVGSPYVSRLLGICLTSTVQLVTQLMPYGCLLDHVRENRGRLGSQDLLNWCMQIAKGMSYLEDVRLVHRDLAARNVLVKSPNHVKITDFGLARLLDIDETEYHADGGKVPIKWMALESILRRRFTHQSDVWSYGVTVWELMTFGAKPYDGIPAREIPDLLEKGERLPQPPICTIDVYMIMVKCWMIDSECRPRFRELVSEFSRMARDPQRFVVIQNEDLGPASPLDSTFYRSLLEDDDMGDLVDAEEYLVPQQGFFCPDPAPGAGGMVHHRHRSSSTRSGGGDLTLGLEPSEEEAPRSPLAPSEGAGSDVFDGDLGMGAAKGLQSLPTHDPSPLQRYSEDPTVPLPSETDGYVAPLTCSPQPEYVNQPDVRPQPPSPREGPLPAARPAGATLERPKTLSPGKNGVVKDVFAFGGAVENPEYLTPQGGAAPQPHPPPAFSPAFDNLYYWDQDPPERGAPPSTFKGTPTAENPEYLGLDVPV

[3] = SK-BR-3 cell growth inhibitors, pilot screen, 24 h, human (AID 572;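 active means viability at or below 10% of carrier control in both of two separate runs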;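 further: compound exposure lasted between 18 and 24 h rather than exactly 24 h; 100% = carrier-treated control wells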); conditions: SK-BR-3 viability, CellTiter-Glo luminescence, at 10 µM, stronger effect = lower value
[4] = HUVEC growth inhibition – cell-based, human, primary screen (AID 575); conditions: HUVEC proliferation, CellTiter-Glo luminescence, 72 h; at 10 µM; stronger effect = lower value;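 further: 100% = median of untreated cell wells with 0.1% DMSO on each plate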
[5] = growth inhibitors of H69AR lung tumor, primary screen, human, duplicate replicates (AID 580;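 active means viability at or under a set limit in both replicates, limit being median viability minus 3 SD, cut at about 48% in these data, passing the limit was not always enough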;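 further: 100% = mean luminescence of untreated wells and 0% = no signal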); conditions: H69AR lung tumor cells viability, ATP luminescence, 72 h; at 10 µM; stronger effect = lower value
[6] = reversal of MRP1-mediated doxorubicin resistance, pilot screen, H69AR cells, doxorubicin co-treatment (AID 601;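 active means viability loss from added drug above about 55%, and viability with drug at most 40%, in both replicates, limit read from the data, passing the limit was not always enough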); conditions: CellTiter-Glo, 72 h, at 10 µM; for differential viability (reversal): stronger effect = higher value
[7] = 384-well plate pilot, post-Golgi transport modulator project, inhibition of yeast transport mutant growth (AID 636; in the data active means inhibition above about 31%); conditions: absorbance 615 nm, about 18 h, stronger effect = higher value
[8] = growth suppression of yeast trafficking mutant, preliminary HTS, modulators of trafficking downstream of Golgi apparatus project, 1536-format plate, OD 615 nm (AID 637; in the data active means inhibition above about 30%); conditions: yeast transport mutant growth, absorbance 615 nm, 18 h; stronger effect = higher value
[9] = OD615 S. cerevisiae growth inhibition, permissive medium, pilot counter-assay, permissive growth control for S. cerevisiae lifespan shortening project (AID 705;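 active means growth inhibition above 25% in both replicates, a cutoff set 3 SD above the mean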); conditions: OD615, 24 h, at 10 µM, stronger effect = higher value
[10] = Restrictive medium S. cerevisiae growth inhibition, OD615, pilot screen of yeast lifespan reduction project, restrictive growth control (AID 706;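 active means growth inhibition above a set limit, 3 SD over mean compound inhibition, in both replicates, cut at about 43% in these data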;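 further: modified DeaD lifespan yeast strain shifted to restrictive glucose medium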); conditions: OD615, 48 h, at 10 µM, stronger effect = higher value
[11] = viability gain of MRP-1-high H69AR cells under doxorubicin, pilot screen, MRP-1 activator project, CellTiter-Glo, duplicate (AID 807;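 active means viability increase at or above a cutoff of the median across tested compounds plus 3 SD, cut at about 8.5% in these data, passing the limit was not always enough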;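 further: compound pretreatment 18-22 h then 72 h combined with doxorubicin; 0% = doxorubicin alone and 100% = vehicle without doxorubicin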); conditions: H69AR viability with doxorubicin, CellTiter-Glo luminescence; at 10 µM; stronger effect = higher value
[12] = growth suppression of beta-catenin knockout HCT116, pilot screen, human colon tumor cells (AID 823;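 active means cell viability at or below a set limit in both duplicate runs, the limit being the all-compound median minus 4 SD, cut at about 23% in these data, passing the limit was not always enough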;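 further: 0% = wells killed by 20 µM Hyamine and 100% = untreated DMSO cell wells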); conditions: CellTiter-Glo, 60 h, at 10 µM, stronger effect = lower value
[13] = growth suppression of PTEN-deleted HCT116, pilot screen, cell-based, HCT116 clonal line, CellTiter-Glo (AID 824;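 active means viability at or below 27.92% in each of two runs, the all-compound median minus 4 SD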;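 further: 0% = 20 µM Hyamine control and 100% = vehicle cell control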); conditions: 60 h, at 10 µM, stronger effect = lower value
[14] = inhibitors of the yeast RAM network, pilot screen, dse1pr::URA3 reporter, 5-FOA selection (AID 869;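 active means inhibition over a set limit, the all-compound mean plus 3 SD, in both replicate runs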;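 further: 0% = DMSO wells with no growth and 100% = 10 µM 1-NA-PP1 with full growth; RAM network block rescues cells from 5-FOA so hits raise OD615 growth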); conditions: S. cerevisiae dse1pr::URA3 5-FOA growth, OD615, 2 d; at 10 µM; stronger effect = higher value; strain carries analog-sensitive mutant Cbk1 kinase
[15] = RAM signaling pathway blockade in yeast – S. cerevisiae, Pdr1DBD-CYC8 efflux-inhibited sensitized strain, primary screen (AID 1298;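 active means RAM network inhibition above 8.4% in each of two replicates, 3 SD over the compound average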;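 further: 0% = DMSO untreated cells without growth and 100% = 10 µM 1-NA-PP1 full growth; higher means more yeast growth rescued from 5-FOA killing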); conditions: S. cerevisiae cbk1-as DSE1-URA3 strain, 5-FOA growth OD615, 2 d; at 50 µM; stronger effect = higher value
[16] = H69AR cells + 2 uM doxorubicin, measured here: viability with 2 uM doxorubicin, stronger effect = lower value
[17] = H69AR cells, compound alone cytotoxicity

Row | Compound | viability [1] [%] | Her2 level [2] | viability [3] | viability [4] | viability [5] | differential viability (reversal) ([6]; H69AR cells + 2 uM doxorubicin) | viability [6, 16] [%] | viability [6, 17] [%] | inhibition [7] | inhibition [8] | growth inhibition [9] | growth inhibition [10] | viability increase [11] | viability [12] | viability [13] | inhibition [14] | RAM network inhibition [15]
1 | CCOC(=O)N1CCC(NC(=O)c2cc(C(=O)NC3CCCC3)ccc2CO)CC1 | 97.5 | 104% (inactive) | 97.5% (inactive) | 97.4% (inactive) | 92.8% (inactive) | 5.52% (inactive) | 87.3 | 92.8 | -6.8% (inactive) | 6% (inactive) | 3.62% (inactive) | -3.18% (inactive) | -0.72% (inactive) | 92.1% (inactive) | 90.2% (inactive) | 1.87% (inactive) | 1.13% (inactive)
2 | COc1ccc(C2CC(c3ccc(Cl)cc3Cl)n3nc(N)nc3N2)cc1 (stereo not given) | 95 | 93.5% (inactive) | 95% (inactive) | 79.8% (inactive) | 90.4% (inactive) | -0.635% (inactive) | 91.1 | 90.4 | 0.64% (inactive) | 3.67% (inactive) | 7.35% (inactive) | 25.7% (inactive) | 3.63% (inactive) | 90.9% (inactive) | 91.3% (inactive) | 1.59% (inactive) | 4.26% (inactive)
3 | CC1(C)Oc2ccc3ccc(=O)oc3c2C(N2CCCCC2)C1O (stereo not given) | 103 | 94% (inactive) | 103% (inactive) | 89.6% (inactive) | 92.6% (inactive) | 7.25% (inactive) | 85.3 | 92.6 | -0.52% (inactive) | -4.33% (inactive) | -4.78% (inactive) | -7.54% (inactive) | -2.43% (inactive) | 101% (inactive) | 98.2% (inactive) | 1.49% (inactive) | 2.29% (inactive)
4 | O=C(O)C1CC=CCC1C(=O)Nc1cccc(F)c1 (stereo not given) | 94 | 94% (inactive) | 94% (inactive) | 88.1% (inactive) | 87.1% (inactive) | -1.18% (inactive) | 88.3 | 87.1 | -2.99% (inactive) | -5.17% (inactive) | -1.99% (inactive) | -0.35% (inactive) | -0.78% (inactive) | 102% (inactive) | 100% (inactive) | 1.86% (inactive) | 1.15% (inactive)
5 | COc1ccccc1-n1c(=O)[nH]c2c(C(N)=O)nc(CC(C)C)nc21 | 81 | 109% (inactive) | 81% (inactive) | 96.8% (inactive) | 80.4% (inactive) | -12.7% (inactive) | 93 | 80.4 | -2.93% (inactive) | -2.17% (inactive) | -15.9% (inactive) | -13.4% (inactive) | -2.94% (inactive) | 97.9% (inactive) | 99.5% (inactive) | 1.01% (inactive) | 2.83% (inactive)
6 | COCCNC(=O)c1cc(-c2cccs2)on1 | 97 | 77.5% (inactive) | 97% (inactive) | 84.9% (inactive) | 84.7% (inactive) | 23.6% (inactive) | 61.1 | 84.7 | -0.64% (inactive) | -4.17% (inactive) | -0.235% (inactive) | 2.31% (inactive) | -7.54% (inactive) | 67.3% (inactive) | 70.6% (inactive) | 0.105% (inactive) | 3.61% (inactive)
7 | O=C(NCc1ccc2c(c1)OCO2)C1CCC(CNc2c(N3CCCCC3)c(=O)c2=O)CC1 (stereo not given) | 92.5 | 106% (inactive) | 92.5% (inactive) | 94% (inactive) | 98.9% (inactive) | 7% (inactive) | 91.9 | 98.9 | 0.64% (inactive) | -2.17% (inactive) | -2.47% (inactive) | 4.78% (inactive) | -2.93% (inactive) | 94.6% (inactive) | 88.9% (inactive) | 1% (inactive) | -0.46% (inactive)
8 | CC1=C(C(=O)N2CCCCC2)C(c2cccs2)C2=C(CCCC2=O)N1 (stereo not given) | 100 | 174% (inactive) | 100% (inactive) | 96.7% (inactive) | 92.8% (inactive) | 1.19% (inactive) | 91.7 | 92.8 | 0.13% (inactive) | -5.67% (inactive) | -7.14% (inactive) | -3.55% (inactive) | -0.74% (inactive) | 98.1% (inactive) | 87% (inactive) | 1.4% (inactive) | -0.77% (inactive)
9 | Cc1onc(-c2ccccc2Cl)c1C(=O)N1CCc2ccccc21 | 87.5 | 78.5% (inactive) | 87.5% (inactive) | 80.9% (inactive) | 79% (inactive) | -9.1% (inactive) | 88.1 | 79 | -1.82% (inactive) | -5.5% (inactive) | -1.1% (inactive) | -8.1% (inactive) | -3.41% (inactive) | 82.8% (inactive) | 87.1% (inactive) | 2.23% (inactive) | 7.99% (inactive)
10 | Cc1noc(/C=C/N(C)C)c1S(=O)(=O)N1CCc2ccccc21 | 99 | 106% (inactive) | 99% (inactive) | 67.4% (inactive) | 75.7% (inactive) | -20.2% (inactive) | 95.9 | 75.7 | 0.13% (inactive) | -3.83% (inactive) | -22.4% (inactive) | -28.7% (inactive) | -6.84% (inactive) | 84.4% (inactive) | 68.7% (inactive) | 1.65% (inactive) | 10% (inactive)
